Rows were chosen to be rich in hits. Some 21% of all compounds tested hit in one or more screens of this group.
Pf growth 96h – P. falciparum growth inhibition at 96 hours; 320,000 compounds, 6.9% hits; P. falciparum luciferase reporter growth, 96 h; Potency, µM (top dose mostly 28.7 µM), most hits filed as inhibitors
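P. falciparum expressing integrated firefly luciferase grown in erythrocytes (2% hematocrit, 0.05% parasitemia final) with compounds for 96 hours at 37 C, 5% CO2. Growth inhibition read as loss of luminescence after adding luciferase detection reagent.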
HCV inhibitor – inhibitors of hepatitis C virus infection; Potency, µM (series often up to 41.8 µM), hits mostly inhibitors; Huh7.5.1 HCVcc-Cre infection, luciferase reporter, 44 h; 340,000 compounds, 3.4% hits
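Infectious HCVcc-Cre (~0.5 moi) was added to cells just after compound, with cells seeded 4 h earlier at 1,000 per well. Luciferase activity after 44 h culture reported infection; substrate was incubated 15 min at room temperature before reading.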
Pf growth 48h – inhibits P. falciparum growth in the first generation, 48 h. 310,000 compounds, 5.9% hits. Potency, µM (highest dose often 28.7 µM), actives largely listed as inhibitors. P. falciparum luciferase growth in erythrocytes, 48 h
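Cell-based growth assay: transgenic P. falciparum expressing firefly luciferase, cultured in red cells within RPMI 1640 containing 0.5% w/v Albumax, 24 mM bicarbonate and gentamycin. A drop in luciferase activity indicates inhibition.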
AMA1 RON2 block – AMA1-RON2 (P. falciparum) interaction inhibition; AlphaScreen AMA1-biotinylated RON2 peptide binding; Potency, µM (doses to about 58.2 µM), usual class: inhibitors; 360,000 compounds, 0.2% hits; further: nearly all actives have a fitted effect of over 45% in size
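AMA1 (3D7) with his tag at 25 nM final met compounds first, then biotinylated RON2 peptide at 25 nM; detection used donor plus acceptor beads, 10 µg/mL apiece, read by AlphaScreen after 30 min at room temperature.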
CHX counter – counter-screen hit for Shiga toxin inhibitors, cycloheximide; max response, %; cell reporter, cycloheximide protein synthesis inhibition counterscreen; 300,000 compounds, 12% hits; in the data active means max response mostly above about 13%, no sharp cut-off; inactive means mostly below about 14%; further: read at 38.3 µM for the half of the compounds with a filed dose
Shiga inhibitor – blocks Shiga toxin action in Vero cells. inhibition, % at 38.7 µM. 290,000 compounds, 9.2% hits. AID 2315. Vero cells, Shiga toxin protein synthesis inhibition reporter; in the data active means inhibition mostly above about 28%, no sharp cut-off; inactive means mostly below about 43%
Each line names hits and unclear results; the compound was inactive in the other large screens. Unless noted, the call rests on the fitted dose curve; in most records, active means well fitted curve in the direction sought with a large enough effect; inconclusive means small, poorly fitted or top-dose-only effect, or another doubt; inactive means no such curve, though single readings can be large; an effect the other way counts as inactive or inconclusive.

CCOC(=O)c1ccc(NC(=O)c2ccc3c(c2)C(=O)N(Cc2cccnc2)C3=O)cc1	none
CCn1cc(C(=O)N[C@H](C(=O)NC(C)(C)CO)C(C)C)c(=O)c2cc3c(cc21)OCO3	Pf growth 96h 8.28µM, Pf growth 48h inconclusive
CC[C@H](C)[C@H](NC(=O)[C@H](Cc1ccccc1)NC(=O)[C@H](CC(C)C)NC(=O)[C@H](CCSC)NC(=O)[C@H](CCC(=O)O)NC(=O)[C@H](CCC(=O)O)NC(=O)[C@H](CC(=O)O)NC(=O)[C@H](CO)NC(=O)[C@@H]1CCCN1C(=O)[C@H](CCCCN)NC(=O)[C@@H](N)[C@@H](C)O)C(=O)N[C@@H](Cc1ccc(O)cc1)C(=O)NCC(=O)N[C@@H](Cc1cnc[nH]1)C(=O)N[C@@H](Cc1ccc(O)cc1)C(=O)N[C@@H](CCCCN)C(=O)N[C@@H](CCC(N)=O)C(=O)N[C@@H](C)C(=O)N[C@H](C(=O)N[C@H](C(=O)NCC(=O)N[C@@H](CC(=O)O)C(=O)N[C@H](C(=O)N[C@@H](CC(N)=O)C(=O)N[C@H](C(=O)N[C@@H](CCC(=O)O)C(=O)N[C@@H](CCCNC(=N)N)C(=O)N1CCC[C@H]1C(=O)NCC(=O)N[C@@H](CCSC)C(=O)N[C@@H](CC(C)C)C(=O)N[C@@H](CC(=O)O)C(=O)N[C@@H](Cc1ccccc1)C(=O)N[C@H](C(=O)O)[C@@H](C)O)[C@@H](C)O)[C@@H](C)CC)C(C)C)[C@@H](C)O	none (no result: Pf growth 96h, HCV inhibitor, Pf growth 48h, AMA1 RON2 block)
COc1ccc(Cc2nnc(NC(=O)Nc3ccccc3F)s2)cc1OC	Pf growth 96h 12µM, HCV inhibitor inconclusive, Pf growth 48h inconclusive
O=C(Nc1nnc(C2CC2)o1)c1ccc(S(=O)(=O)N2CCCCC2)cc1	Pf growth 96h 17µM, Pf growth 48h inconclusive
Cc1noc(C)c1S(=O)(=O)Nc1ccc(C(=O)N2CCC(C)CC2)cc1	none (no result: HCV inhibitor, AMA1 RON2 block)
Cc1ccsc1/C=C1\CCc2ccccc2C1=O	Pf growth 96h 10µM, CHX counter 41 (no result: Pf growth 48h)
ClCCNc1nc2ccc(Cl)cc2[nH]1	CHX counter 18.7
O=c1[nH]c(C2CCN(S(=O)(=O)c3ccccc3)CC2)nc2c1nnn2Cc1cccc(Cl)c1	Pf growth 48h inconclusive
O=C(Cn1nnc2ccccc21)c1ccc(Cl)cc1	CHX counter 41, Shiga inhibitor 54
c1ccc2c(c1)nc(N1CCOCC1)c1nncn12	Pf growth 96h inconclusive, HCV inhibitor inconclusive (no result: Pf growth 48h)
Cc1sc2nc3ccc(NCc4ccco4)nn3c(=O)c2c1C	none
Cc1ccc(NC(=S)N2CCOCC2)cc1	none
CC1CCC2C(=O)N(c3ccc(C(=O)NCc4ccccc4)cc3)C(=O)C2C1 (configuration not stated)	none
Cc1ccc(N2CC(C(=O)N3CCC(C(=O)Nc4nnc(C(C)(C)C)s4)CC3)CC2=O)cc1 (configuration not stated)	Pf growth 48h inconclusive
Oc1ccc(C[C@H]2NCCc3cc(O)c(O)cc32)cc1O	Pf growth 96h inconclusive, Pf growth 48h inconclusive, AMA1 RON2 block 2.5µM
COc1cc(C2C(C(=O)c3cccs3)=C(O)C(=O)N2Cc2ccco2)cc(OC)c1OC (configuration not stated)	Pf growth 48h inconclusive
Cc1cccc(NC(=O)c2cc3ccccc3o2)c1	HCV inhibitor inconclusive, CHX counter 50, Shiga inhibitor 95
CCCCCC(C)NC(=O)c1cc(S(=O)(=O)N2CCCCC2)ccc1N1CCOCC1 (configuration not stated)	Pf growth 96h inconclusive, Pf growth 48h 13µM (no result: CHX counter, Shiga inhibitor)
Cc1ccc2[nH]c(C(=O)N3CCN(C(c4ccccc4)c4ccccc4)CC3)cc2c1	Pf growth 96h inconclusive, Pf growth 48h 2.6µM
Cc1ccc(NC(=O)N2CCCC2C(=O)NCc2ccccc2Cl)cc1 (configuration not stated)	Pf growth 96h 2.6µM
CCc1ccc2nc(N(CCN(C)C)C(=O)c3ccc4ncsc4c3)sc2c1	AMA1 RON2 block inconclusive, CHX counter 68, Shiga inhibitor 117
CC1CCN(CC(O)CN2c3ccccc3Sc3ccccc32)CC1 (configuration not stated)	HCV inhibitor inconclusive, Pf growth 48h inconclusive
O=S(=O)(c1ccccc1)N(CC1CO1)c1cccc2ccccc12 (configuration not stated)	Pf growth 96h inconclusive, Pf growth 48h 12µM
O=C(NCC1CCCO1)C(c1ccncc1)N(Cc1cccs1)C(=O)Cn1nnc(-c2ccc(F)cc2)n1 (configuration not stated)	Pf growth 96h inconclusive
CCOc1ccc(N=Cc2c(O)c3ccccc3oc2=O)cc1	CHX counter 26, Shiga inhibitor 78
CC(C)NC(=O)c1cc(C2CCCCN2C(=O)c2cc(C(C)(C)C)nn2C)on1 (configuration not stated)	none (no result: Pf growth 96h, HCV inhibitor, Pf growth 48h, CHX counter, Shiga inhibitor)
CCN(CC)c1ccc(-c2nn3c(-c4n[nH]c5c4CCC5)nnc3s2)cc1	HCV inhibitor 7.9µM, Pf growth 48h inconclusive
c1coc(-c2nnc(NC3=NCCC3)o2)c1	Pf growth 96h inconclusive, CHX counter 29.4, Shiga inhibitor 65.7
Cc1cc(Br)cn2c(Cc3ccccc3)c(-c3ccccc3)nc12	none (no result: Pf growth 96h, HCV inhibitor, Pf growth 48h, CHX counter, Shiga inhibitor)
COc1ccc(NC(=O)c2cc(-c3ccc(F)cc3OC)n[nH]2)c(C)c1	none (no result: Pf growth 96h, HCV inhibitor, Pf growth 48h, CHX counter, Shiga inhibitor)
O=C(NC1CCCC1)c1cc2nc(-c3ccccc3)cc(-c3ccccc3)n2n1	Pf growth 96h inconclusive, Pf growth 48h inconclusive
